The whole screen tested about 5,500 compounds, of which about 2,000 (36%) were called active. Roughly 18% stayed inconclusive and do not appear here. Rule as the data show it: active = normalized growth mostly below about 0.91 (no sharp cut-off); inconclusive = no clear call, values can overlap the other calls; inactive = mostly above about 0.92. The list shows a part of the results. *1 amine or outer side, *2 acyl side, *3 side chain or, on linkers, in order; H or OH if unused. Where a SMILES comes first, the peptide text is derived from it. Bridges are numbered along the chain shown (N, C = ends). [ ]: non-standard residue; d: D form. The star is where a group is joined. ξ: configuration not given here. ΔAla(E,3-NHCONH2) = NC(=O)N/C=C(/N)C(=O)O; X2 = NC1=NCCC(C(N[*:1])C(=O)[*:2])N1; ξβ3hOrn = NCCCC(N)CC(=O)*; Dap = NC[CH](N)C(=O)O
Assay: chemical genetic growth profiling, strain panel (AID 1159580);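 also: tested at 20 µM; growth read once vehicle control cultures reached saturation at 30 °C; 1 = growth at the plate median or of vehicle wells; lower values mean less growth of the strain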
Details: growth OD

Measured: normalized growth

NCCCC(N)CC(=O)NCC1NC(=O)C(CO)NC(=O)C(N)CNC(=O)C(C2CCN=C(N)N2)NC(=O)/C(=C\NC(N)=O)NC1=O (stereo not drawn) (H-[Dap]S[Dap](ξβ3hOrn)[ΔAla(E,3-NHCONH2)][X2]; lactam 1-C; configuration not given here)
inactive: S. cerevisiae deletion strains, locus YJR066W, strain TOR1, stronger effect = lower value 0.98 | S. cerevisiae deletion strains, locus YKL009W, strain mrt4, stronger effect = lower value 1.03 | S. cerevisiae deletion strains, locus YKL068W, stronger effect = lower value 1.01 | S. cerevisiae deletion strains, locus YKL085W, strain MDH1 (second series), stronger effect = lower value 1 | S. cerevisiae deletion strains, locus YKL085W, strain MDH1, stronger effect = lower value 1 | S. cerevisiae deletion strains, locus YKL160W, strain elf1, stronger effect = lower value 1.02 | S. cerevisiae deletion strains, locus YKR001C, strain vps1, stronger effect = lower value 1.01 | S. cerevisiae deletion strains, locus YKR026C, strain gcn3, stronger effect = lower value 1.01 | S. cerevisiae deletion strains, locus YKR091W, strain srl3, stronger effect = lower value 1 | S. cerevisiae deletion strains, locus YLL001W, strain dnm1, stronger effect = lower value 1.04 | S. cerevisiae deletion strains, locus YLL026W, stronger effect = lower value 1.04 | S. cerevisiae deletion strains, locus YLL041C, strain sdh2, stronger effect = lower value 1.02 | S. cerevisiae deletion strains, locus YLR027C, strain aat2, stronger effect = lower value 1.05 | S. cerevisiae deletion strains, locus YLR039C, strain RIC1, stronger effect = lower value 1.01 | S. cerevisiae deletion strains, locus YLR058C, strain SHM2, stronger effect = lower value 1.01 | S. cerevisiae deletion strains, locus YLR102C, strain apc9, stronger effect = lower value 1.02 | S. cerevisiae deletion strains, locus YLR113W, strain HOG1, stronger effect = lower value 1.05 | S. cerevisiae deletion strains, locus YLR221C, strain rsa3, stronger effect = lower value 0.993 | S. cerevisiae deletion strains, locus YLR258W, strain gsy2, stronger effect = lower value 1 | S. cerevisiae deletion strains, locus YLR262C, strain YPT6 (second series), stronger effect = lower value 1.03 | S. cerevisiae deletion strains, locus YLR262C, strain YPT6, stronger effect = lower value 1.04 | S. cerevisiae deletion strains, locus YLR268W, strain sec22, stronger effect = lower value 1.03 | S. cerevisiae deletion strains, locus YLR320W, strain mms22, stronger effect = lower value 0.989 | S. cerevisiae deletion strains, locus YLR330W, strain CHS5, stronger effect = lower value 1 | S. cerevisiae deletion strains, locus YLR342W, strain FKS1 (second series), stronger effect = lower value 1.01 | S. cerevisiae deletion strains, locus YLR342W, strain FKS1, stronger effect = lower value 1.03 | S. cerevisiae deletion strains, locus YLR357W, strain rsc2, stronger effect = lower value 1 | S. cerevisiae deletion strains, locus YLR370C, strain arc18, stronger effect = lower value 1.04 | S. cerevisiae deletion strains, locus YLR371W, strain rom2, stronger effect = lower value 0.999 | S. cerevisiae deletion strains, locus YLR384C, strain iki3, stronger effect = lower value 1.02 | S. cerevisiae deletion strains, locus YLR418C, strain cdc73, stronger effect = lower value 0.995 | S. cerevisiae deletion strains, locus YML016C, strain PPZ1, stronger effect = lower value 1 | S. cerevisiae deletion strains, locus YML032C, strain rad52, stronger effect = lower value 1.02 | S. cerevisiae deletion strains, locus YML120C, strain ndi1, stronger effect = lower value 1.05 | S. cerevisiae deletion strains, locus YML124C, strain tub3, stronger effect = lower value 1.01 | S. cerevisiae deletion strains, locus YMR058W, strain fet3, stronger effect = lower value 1.03 | S. cerevisiae deletion strains, locus YMR078C, strain ctf18, stronger effect = lower value 1.03 | S. cerevisiae deletion strains, locus YMR125W, strain sto1, stronger effect = lower value 0.993 | S. cerevisiae deletion strains, locus YMR129W, stronger effect = lower value 1.02 | S. cerevisiae deletion strains, locus YMR205C, strain PFK2, stronger effect = lower value 1.04 | S. cerevisiae deletion strains, locus YMR223W, strain ubp8, stronger effect = lower value 1.03 | S. cerevisiae deletion strains, locus YMR231W, strain pep5, stronger effect = lower value 1 | S. cerevisiae deletion strains, locus YMR263W, strain SAP30, stronger effect = lower value 1 | S. cerevisiae deletion strains, locus YMR307W, strain GAS1, stronger effect = lower value 1.06 | S. cerevisiae deletion strains, locus YNL067W, strain RPL9B, stronger effect = lower value 1.01 | S. cerevisiae deletion strains, locus YNL071W, strain lat1, stronger effect = lower value 0.994 | S. cerevisiae deletion strains, locus YNL183C, strain NPR1, stronger effect = lower value 0.988 | S. cerevisiae deletion strains, locus YNL209W, strain ssb2, stronger effect = lower value 0.998 | S. cerevisiae deletion strains, locus YNL233W, strain BNI4, stronger effect = lower value 0.974 | S. cerevisiae deletion strains, locus YNL248C, strain rpa49, stronger effect = lower value 0.98 | S. cerevisiae deletion strains, locus YNL250W, strain rad50, stronger effect = lower value 1.02 | S. cerevisiae deletion strains, locus YNL271C, strain bni1, stronger effect = lower value 1.03 | S. cerevisiae deletion strains, locus YNL298W, strain CLA4, stronger effect = lower value 1.03 | S. cerevisiae deletion strains, locus YNL307C, strain MCK1, stronger effect = lower value 1.03 | S. cerevisiae deletion strains, locus YNL322C, strain KRE1 (second series), stronger effect = lower value 1.02 | S. cerevisiae deletion strains, locus YNL322C, strain KRE1, stronger effect = lower value 1 | S. cerevisiae deletion strains, locus YNR049C, strain mso1, stronger effect = lower value 1.01 | S. cerevisiae deletion strains, locus YNR052C, strain pop2, stronger effect = lower value 1.01 | S. cerevisiae deletion strains, locus YOL012C, strain htz1 2.02 | S. cerevisiae deletion strains, locus YOL147C, strain pex11, stronger effect = lower value 1.01 | S. cerevisiae deletion strains, locus YOR001W, strain rrp6, stronger effect = lower value 1.03 | S. cerevisiae deletion strains, locus YOR061W, strain CKA2, stronger effect = lower value 1.01 | S. cerevisiae deletion strains, locus YOR069W, strain VPS5, stronger effect = lower value 1 | S. cerevisiae deletion strains, locus YOR070C, strain gyp1, stronger effect = lower value 0.994 | S. cerevisiae deletion strains, locus YOR080W, strain dia2, stronger effect = lower value 1.03 | S. cerevisiae deletion strains, locus YOR083W, strain WHI5, stronger effect = lower value 1.02 | S. cerevisiae deletion strains, locus YOR106W, strain vam3, stronger effect = lower value 1.04 | S. cerevisiae deletion strains, locus YOR136W, strain idh2, stronger effect = lower value 1.01 | S. cerevisiae deletion strains, locus YOR144C, strain elg1, stronger effect = lower value 1.02 | S. cerevisiae deletion strains, locus YOR184W, strain ser1, stronger effect = lower value 1.02 | S. cerevisiae deletion strains, locus YOR231W, strain MKK1, stronger effect = lower value 1.03 | S. cerevisiae deletion strains, locus YOR265W, strain rbl2, stronger effect = lower value 1.02 | S. cerevisiae deletion strains, locus YOR270C, strain vph1, stronger effect = lower value 1.09 | S. cerevisiae deletion strains, locus YOR290C, strain snf2, stronger effect = lower value 0.981 | S. cerevisiae deletion strains, locus YOR316C, strain cot1, stronger effect = lower value 1.05 | S. cerevisiae deletion strains, locus YPL051W, strain arl3, stronger effect = lower value 1.01 | S. cerevisiae deletion strains, locus YPL055C, strain LGE1, stronger effect = lower value 1.03 | S. cerevisiae deletion strains, locus YPL078C, strain atp4, stronger effect = lower value 1.06 | S. cerevisiae deletion strains, locus YPL106C, strain sse1, stronger effect = lower value 0.997 | S. cerevisiae deletion strains, locus YPL240C, strain hsp82, stronger effect = lower value 1.01 | S. cerevisiae deletion strains, locus YPL256C, strain CLN2, stronger effect = lower value 1.04 | S. cerevisiae deletion strains, locus YPR119W, strain clb2, stronger effect = lower value 1 | S. cerevisiae deletion strains, locus YPR141C, strain kar3, stronger effect = lower value 1.01 | S. cerevisiae deletion strains, locus YPR163C, strain tif3, stronger effect = lower value 1.02 | S. cerevisiae deletion strains, locus YPR167C, strain met16, stronger effect = lower value 1.01 | S. cerevisiae deletion strains, strain wtn01, stronger effect = lower value 1.04 | S. cerevisiae strains, strain wild type, stronger effect = lower value 1
